Experimental data from PubChem BioAssay (NCI).
The panel holds about 83,000 compounds, 20% with a hit somewhere; the sample as a whole holds those more often.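 Percent growth is the endpoint: 0 to 100 indicates growth inhibition (40 means 60% inhibition), 0 means no net growth, and negative values indicate cell death.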 The source made the active and inactive calls. The calls were made as follows: active = growth percent below 10; inactive = the rest.

Legend:
Test in all cases: NCI-60 one-dose screen, 48 h (100 = growth as untreated, 0 = no growth, -100 = all killed)
Conditions in all cases: 10 µM unless noted
NCI-H23 lung = system: NCI-H23 lung
NCI-H226 lung = system: NCI-H226 lung
NCI-H322M lung = system: NCI-H322M lung
HOP-62 NSCLC = system: HOP-62 NSCLC
NCI-H460 lung = system: NCI-H460 lung
HOP-92 NSCLC = system: HOP-92 NSCLC
NCI-H522 lung = system: NCI-H522 lung
A549/ATCC NSCLC = system: A549/ATCC NSCLC
786-0 renal = system: 786-0 renal
COLO 205 colon = system: COLO 205 colon
K-562 leukemia = system: K-562 leukemia
MALME-3M melanoma = system: MALME-3M melanoma
MDA-MB-231 breast = system: MDA-MB-231 breast
RXF 393 renal = system: RXF 393 renal
SF-268 CNS = system: SF-268 CNS
SF-295 CNS = system: SF-295 CNS
SF-539 CNS = system: SF-539 CNS
UACC-257 melanoma = system: UACC-257 melanoma
M14 melanoma = system: M14 melanoma
DU-145 prostate = system: DU-145 prostate

Measured: growth

NC1CN2CCC1CC2 (centres undefined)
inactive: NCI-H23 lung 98.7% | NCI-H226 lung 101% | NCI-H322M lung 96.5% | HOP-62 NSCLC 101% | NCI-H460 lung 109% | HOP-92 NSCLC 77.7% | NCI-H522 lung 97.9% | A549/ATCC NSCLC 105% | 786-0 renal 89.4% | COLO 205 colon 104% | K-562 leukemia 87.6% | MALME-3M melanoma 105% | MDA-MB-231 breast 98.3% | RXF 393 renal 103% | SF-268 CNS 97.2% | SF-295 CNS 95.9% | SF-539 CNS 95.6% | UACC-257 melanoma 101% | M14 melanoma 97.8%

O=C(CBr)OCCOC(=O)CBr
inactive: NCI-H23 lung 84.7% | NCI-H226 lung 109% | NCI-H322M lung 97.7% | HOP-62 NSCLC 109% | NCI-H460 lung 95% | HOP-92 NSCLC 114% | A549/ATCC NSCLC 92.8% | 786-0 renal 24.4% | COLO 205 colon 104% | DU-145 prostate 84.2% | K-562 leukemia 62.5% | MALME-3M melanoma 76.3% | MDA-MB-231 breast 80.6% | SF-268 CNS 89.9% | SF-295 CNS 104% | SF-539 CNS 112% | UACC-257 melanoma 83.1% | M14 melanoma 81%
active: NCI-H522 lung -74.6% | RXF 393 renal -7.57%

CC[C@H](C)[C@H](NC(=O)[C@H]1CCCCN1C)C(=O)N(C)[C@H](C[C@@H](OC(C)=O)c1nc(C(=O)N[C@@H](Cc2ccccc2)C[C@H](C)C(=O)O)cs1)C(C)C
active: NCI-H522 lung -47.1% | COLO 205 colon -80.3% | DU-145 prostate 4.56% | K-562 leukemia 7.63% | SF-295 CNS 8.04% | SF-539 CNS -10.5% | M14 melanoma 8.87%
inactive: NCI-H23 lung 25.9% | NCI-H226 lung 11.6% | NCI-H322M lung 51.5% | HOP-62 NSCLC 12.2% | NCI-H460 lung 11% | HOP-92 NSCLC 14.8% | A549/ATCC NSCLC 10.2% | 786-0 renal 15.6% | MALME-3M melanoma 55.2% | MDA-MB-231 breast 28.2% | RXF 393 renal 35.3% | SF-268 CNS 34.2% | UACC-257 melanoma 49.3%

NC(=O)Oc1cc(OC(N)=O)cc(N(CCCl)CCCl)c1
inactive: NCI-H23 lung 50% | NCI-H226 lung 79.5% | NCI-H322M lung 111% | HOP-62 NSCLC 58.5% | NCI-H460 lung 23.9% | HOP-92 NSCLC 75.9% | NCI-H522 lung 17.9% | A549/ATCC NSCLC 50.6% | 786-0 renal 28.6% | COLO 205 colon 86.8% | DU-145 prostate 34.3% | K-562 leukemia 55.2% | MALME-3M melanoma 80.6% | MDA-MB-231 breast 97.9% | SF-268 CNS 39.7% | SF-539 CNS 23.3% | UACC-257 melanoma 57.2% | M14 melanoma 49.4%

C[N+]1(C)CCCC1c1cccnc1 (centres undefined)
inactive: NCI-H23 lung 101% | NCI-H226 lung 98.3% | NCI-H322M lung 104% | HOP-62 NSCLC 101% | NCI-H460 lung 108% | HOP-92 NSCLC 88.9% | NCI-H522 lung 102% | A549/ATCC NSCLC 95.9% | 786-0 renal 91% | COLO 205 colon 109% | DU-145 prostate 110% | K-562 leukemia 99.3% | MALME-3M melanoma 92.1% | MDA-MB-231 breast 109% | RXF 393 renal 102% | SF-268 CNS 108% | SF-295 CNS 100% | SF-539 CNS 107% | UACC-257 melanoma 96.9% | M14 melanoma 97.5%

O=c1[nH]c(=O)[nH]c(=O)[nH]1
inactive: NCI-H23 lung 97.9% | NCI-H226 lung 122% | NCI-H322M lung 104% | HOP-62 NSCLC 85.2% | NCI-H460 lung 111% | HOP-92 NSCLC 113% | NCI-H522 lung 95.5% | A549/ATCC NSCLC 108% | 786-0 renal 96.9% | COLO 205 colon 115% | DU-145 prostate 119% | K-562 leukemia 65.2% | MALME-3M melanoma 114% | MDA-MB-231 breast 122% | RXF 393 renal 91.1% | SF-268 CNS 116% | SF-295 CNS 97.6% | SF-539 CNS 104% | UACC-257 melanoma 146% | M14 melanoma 111%

N#CCc1ccc(CC#N)cc1
active: HOP-92 NSCLC 3.82%
inactive: NCI-H23 lung 103% | NCI-H226 lung 90.4% | NCI-H322M lung 107% | HOP-62 NSCLC 88.4% | NCI-H460 lung 101% | NCI-H522 lung 91.5% | A549/ATCC NSCLC 82.1% | 786-0 renal 97.5% | COLO 205 colon 111% | DU-145 prostate 116% | K-562 leukemia 95.5% | MALME-3M melanoma 118% | MDA-MB-231 breast 96.7% | RXF 393 renal 106% | SF-268 CNS 105% | SF-295 CNS 100% | UACC-257 melanoma 89% | M14 melanoma 98.1%

CC[C@H](C)[C@H](NC(=O)[C@H]1CCCCN1C)C(=O)N(C)[C@H](C[C@@H](OC(C)=O)c1nc(C(=O)NC23C4C5C2C2C3C4C52C(=O)OC)cs1)C(C)C (some centres undefined)
active: HOP-92 NSCLC -1.14% | NCI-H522 lung -16.1% | A549/ATCC NSCLC 7.26% | COLO 205 colon -42.8% | DU-145 prostate -7.13% | K-562 leukemia 6.1% | SF-295 CNS 6.06% | SF-539 CNS -11.4%
inactive: NCI-H23 lung 18.6% | NCI-H226 lung 14.3% | NCI-H322M lung 48.3% | HOP-62 NSCLC 21.5% | NCI-H460 lung 12.6% | 786-0 renal 13.7% | MALME-3M melanoma 56.9% | MDA-MB-231 breast 20.3% | RXF 393 renal 34.2% | SF-268 CNS 24.9% | UACC-257 melanoma 46.4% | M14 melanoma 10.2%

O=C(Cc1ccccc1)NC(O)C(Cl)(Cl)Cl (centres undefined)
inactive: NCI-H23 lung 102% | NCI-H226 lung 97.2% | NCI-H322M lung 122% | HOP-62 NSCLC 110% | NCI-H460 lung 120% | HOP-92 NSCLC 123% | NCI-H522 lung 105% | A549/ATCC NSCLC 96.3% | 786-0 renal 94.7% | COLO 205 colon 118% | DU-145 prostate 118% | K-562 leukemia 98.3% | MALME-3M melanoma 115% | MDA-MB-231 breast 106% | RXF 393 renal 105% | SF-268 CNS 104% | SF-295 CNS 103% | SF-539 CNS 108% | UACC-257 melanoma 103% | M14 melanoma 101%

COc1cc(C2C3=C(CCCC3=O)N(CCO)c3cc4c(cc32)CCC4)cc(OC)c1OC (centres undefined)
inactive: NCI-H23 lung 80.8% | NCI-H226 lung 103% | NCI-H322M lung 75.1% | HOP-62 NSCLC 92.6% | NCI-H460 lung 36.4% | HOP-92 NSCLC 76% | NCI-H522 lung 62.7% | A549/ATCC NSCLC 58.9% | 786-0 renal 84.6% | COLO 205 colon 74% | DU-145 prostate 94.1% | K-562 leukemia 78.7% | MALME-3M melanoma 93.1% | MDA-MB-231 breast 82.1% | RXF 393 renal 100% | SF-268 CNS 90.4% | SF-295 CNS 99.9% | SF-539 CNS 106% | UACC-257 melanoma 67.2% | M14 melanoma 98%

O=C=Nc1ccc(Br)cc1
inactive: NCI-H23 lung 101% | NCI-H226 lung 98.8% | NCI-H322M lung 100% | HOP-62 NSCLC 119% | NCI-H460 lung 103% | NCI-H522 lung 100% | A549/ATCC NSCLC 113% | 786-0 renal 95.5% | COLO 205 colon 111% | DU-145 prostate 107% | K-562 leukemia 99.6% | MALME-3M melanoma 108% | MDA-MB-231 breast 108% | RXF 393 renal 103% | SF-268 CNS 111% | SF-295 CNS 94.8% | SF-539 CNS 110% | UACC-257 melanoma 110% | M14 melanoma 100%

CC(=O)c1cccc(S(=O)(=O)F)c1
inactive: NCI-H23 lung 100% | NCI-H226 lung 97.2% | NCI-H322M lung 95.6% | HOP-62 NSCLC 98.4% | NCI-H460 lung 109% | NCI-H522 lung 89.8% | A549/ATCC NSCLC 98.6% | 786-0 renal 98.4% | COLO 205 colon 114% | DU-145 prostate 108% | K-562 leukemia 112% | MALME-3M melanoma 98.7% | MDA-MB-231 breast 104% | RXF 393 renal 98.8% | SF-268 CNS 108% | SF-295 CNS 83.1% | SF-539 CNS 89.1% | UACC-257 melanoma 99.2% | M14 melanoma 91.3%

C[C@]12CCc3sc(Nc4ccc(F)cc4)nc3C1=CC[C@@H]1[C@@H]2CC[C@]2(C)C(=O)CC[C@@H]12
inactive: NCI-H23 lung 72.8% | NCI-H226 lung 86.7% | NCI-H322M lung 82.1% | HOP-62 NSCLC 82% | NCI-H460 lung 69.9% | HOP-92 NSCLC 96.8% | A549/ATCC NSCLC 79.5% | COLO 205 colon 86% | DU-145 prostate 19.3% | MALME-3M melanoma 78.7% | MDA-MB-231 breast 84.4% | RXF 393 renal 13.2% | SF-268 CNS 69.3% | SF-295 CNS 28.7% | SF-539 CNS 54.4% | UACC-257 melanoma 85.9%
active: 786-0 renal 5.28% | K-562 leukemia 5.92%

Cc1nnc([S-])o1.[Au+].c1ccc([PH+](c2ccccc2)c2ccccc2)cc1
inactive: NCI-H23 lung 61.5% | NCI-H226 lung 114% | NCI-H322M lung 88.4% | HOP-62 NSCLC 121% | NCI-H460 lung 86% | A549/ATCC NSCLC 76.4% | 786-0 renal 38.8% | COLO 205 colon 55.4% | DU-145 prostate 62.4% | K-562 leukemia 12.8% | MALME-3M melanoma 48.1% | MDA-MB-231 breast 61.4% | SF-268 CNS 43.4% | SF-295 CNS 92.1% | SF-539 CNS 67.8% | UACC-257 melanoma 27.9% | M14 melanoma 31.8%
active: HOP-92 NSCLC -9.28% | RXF 393 renal -53.8%

CO[C@@H]([CH2][Hg][O]C(=O)c1ccccc1)[C@@H]([CH2][Hg][O]C(=O)c1ccccc1)OC
inactive: NCI-H23 lung 102% | NCI-H226 lung 93.2% | NCI-H322M lung 105% | HOP-62 NSCLC 81.8% | NCI-H460 lung 103% | HOP-92 NSCLC 114% | A549/ATCC NSCLC 95.6% | 786-0 renal 101% | COLO 205 colon 84.8% | DU-145 prostate 91.4% | K-562 leukemia 30.1% | MALME-3M melanoma 35.6% | MDA-MB-231 breast 88.9% | RXF 393 renal 114% | SF-268 CNS 102% | SF-295 CNS 106% | SF-539 CNS 102% | UACC-257 melanoma 90.7%
